Bioassay records deposited in PubChem by National Center for Advancing Translational Sciences (NCATS).
D2 ag-1 – activates the human D2 dopamine receptor. DiscoveRx PathHunter D2 beta-arrestin, luminescence, 90 min; 100% = 57 uM dopamine signal. P14416. activation, % (test concentration not listed). 360,000 tested, 0.084% active; in the data active = activation above about 40%
Target sequence (P14416 whole entry, looked up): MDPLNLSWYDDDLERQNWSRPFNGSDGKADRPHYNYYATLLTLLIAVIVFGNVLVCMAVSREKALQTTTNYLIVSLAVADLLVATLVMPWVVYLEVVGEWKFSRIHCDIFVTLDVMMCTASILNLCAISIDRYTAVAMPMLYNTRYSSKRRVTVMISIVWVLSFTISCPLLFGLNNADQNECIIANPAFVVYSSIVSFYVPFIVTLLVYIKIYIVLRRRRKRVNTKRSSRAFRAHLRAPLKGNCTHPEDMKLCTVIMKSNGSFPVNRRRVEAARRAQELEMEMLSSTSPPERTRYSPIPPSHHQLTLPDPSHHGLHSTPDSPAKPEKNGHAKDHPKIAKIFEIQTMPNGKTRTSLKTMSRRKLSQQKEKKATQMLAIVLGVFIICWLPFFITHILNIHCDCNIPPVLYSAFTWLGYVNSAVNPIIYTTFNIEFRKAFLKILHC
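DiscoveRx PathHunter D2 beta-arrestin cells (2,100/well) attached overnight, then compound-stimulated 90 min at 37 C in HBSS/10 mM HEPES/0.1% Tween-20 buffer; beta-galactosidase complementation read by luminescence after 1 h at ambient temperature. Dopamine 57 uM final (EC100) as control.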
D2 PAM-1 – potentiates the human D2 dopamine receptor allosterically; P14416; DiscoveRx D2 beta-arrestin cells, luminescence, 90 min; 100% = 57 uM dopamine signal; potentiation, % (concentration not given with the values); 360,000 tested, 0.23% active; AID 624464; in the data active = potentiation above about 50%
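PathHunter beta-arrestin assay in DiscoveRx D2 cells. Compounds were added with an EC20 of dopamine (50 nM final) for 90 min at 37 deg C. Luminescence was read 1 h after detection reagent, with 57 uM dopamine as the EC100 control.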
D2 ag-2 – D2 dopamine receptor (human) agonism | P14416 | activation, % at 2 µM | 340,000 tested, 0.53% active | HEK293 T-REx D2 cells, calcium flux agonist mode;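 active = activation over 3 SD above normal in the single-dose calcium agonist read, cut at about 30% in these data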
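Calcium-flux readout, 1 cycle/sec over 180 s following compound pin transfer, in inducible HEK293 Trex D2 cells (force-coupled); dopamine controls included. Positive calcium responses during this window marked compounds as potential agonists.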
D2 antag – D2 dopamine receptor (human) antagonism; P14416; HEK293 TREx D2 cells, calcium flux, dopamine EC80; inhibition, % at 10 µM; 340,000 tested, 2% active; AID 485344; in the data active = inhibition above about 30%; inactive = below that, where a call was filed
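Tetracycline-induced HEK293 T-REx cells expressing D2 force-coupled to calcium signalling were dye-loaded, exposed to compound for 180 s, then challenged with an EC80 of dopamine; calcium flux was followed kinetically for a further 180 s.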
D2 PAM-2 – positive allosteric modulators of human D2 dopamine receptor. P14416. HEK293 T-REx D2, calcium flux, EC20 dopamine potentiation. potentiation, % at 10 µM. 340,000 tested, 0.34% active. AID 485347;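 active = potentiation over 3 SD above the plate norm, cut at about 30% in these data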
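Cells plated with tetracycline inducer and held overnight at 30 C; calcium dye loaded 30–90 min at room temperature; baseline taken, compound added and read 180 s; EC20 dopamine then added and read 180 s.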
Of the large screens only hits and unclear results are named; the others gave an inactive call. Only some compounds are listed: those with a hit (about 2.4% of all), similar ones and a draw of the others.

CCOC(=O)C1CCCN(Cc2ccc(OC)c(OCc3ccccc3)c2)C1 (stereo not drawn)	D2 antag 45
CCN(C(=O)c1c(OC)cccc1OC)c1nnc(-c2cccnc2)s1	D2 PAM-2 52
CCOC(=O)c1c(-c2ccccc2)oc2ccc(OCC(=O)O)cc12	D2 antag 33
COC(c1ccccc1)c1nnc(CCC(=O)N2CCCCCCC2)o1 (stereo not drawn)	none
C[C@H](N=C1NS(=O)(=O)c2ccccc21)C(=O)OCc1cc([N+](=O)[O-])cc2c1OCOC2	D2 antag 45
Cc1cccc(NS(=O)(=O)c2ccc3c(c2)n(C)c(=O)n3C)c1C	none (no result: D2 ag-1, D2 PAM-1, D2 antag)
CCc1c(CN2CCN(c3ccc(F)cc3)CC2)csc1C	none (no result: D2 ag-1, D2 PAM-1, D2 antag)
COC(=O)C1=C(C(=O)OC)[C@@H]2N(C)c3ccc(OC)cc3[C@@]23C[C@@H](C(=O)OC)N(S(=O)(=O)c2ccc([N+](=O)[O-])cc2)C3=N1	D2 ag-1 inconclusive
COc1ccc(-n2c3c(cc(-c4nc(-c5ccc(Cl)cc5)cs4)c2=O)C(=O)CC(C)(C)C3)cc1Cl	none (no result: D2 ag-1, D2 PAM-1, D2 antag)
CCOC(=O)N1CCN(CC(O)COc2ccccc2C(C)C)CC1 (stereo not drawn)	none
O=C(NCCCN1CCCC1=O)Nc1ccc(Br)cc1Cl	none
COc1cc2c(c(O)c1OC)C(=O)C(OC)CCC2 (stereo not drawn)	D2 antag 32.0
OCc1cn(-c2ccccc2)nc1-c1cc2ccccc2o1	D2 antag 45
CCCNC(=O)CCc1nnc2ccc(N3CCN(c4cccc(OC)c4)CC3)nn12	none (no result: D2 ag-1, D2 PAM-1, D2 antag)
Cc1ccn2c(=O)cc(COc3ccc(NC(=O)COc4ccc(C)c(C)c4)cc3)nc2c1	none (no result: D2 ag-1, D2 PAM-1, D2 antag)
COc1ccc(-c2cc3ccccc3n2CC(O)Cn2nc(C)cc2C)cc1 (stereo not drawn)	none
CC(=O)c1c(N2CCCC2)[nH]c(-c2ccccc2)nc1=S	none
CCOc1ccc(NC(=O)Cn2c(CCC(=O)O)ccc2-c2ccc(C)cc2)cc1	none (no result: D2 ag-1, D2 PAM-1, D2 antag, D2 PAM-2)
COc1ccc(NC(=O)CC2SC(=O)NC2=O)cc1 (stereo not drawn)	D2 PAM-2 36.5
COc1ccc(CN2CCn3ncc(C(=O)Nc4cc(C)cc(C)c4)c3C2=O)cc1	D2 antag 38
COc1ccc2[nH]cc(C(O)CN3CCN(c4ccccc4F)CC3)c2c1 (stereo not drawn)	D2 antag 33.3
CC(=O)N1CCN(c2ccccc2NC(=O)c2cccs2)CC1	none
NC(=S)N=Nc1c(O)cc(O)c2[nH]c(=O)ccc12	D2 ag-1 inconclusive, D2 PAM-1 66 (no result: D2 ag-2, D2 antag, D2 PAM-2)
CC(C)(C)c1ccc(OCC(=O)NC(Cc2c[nH]c3ccccc23)C(=O)O)cc1 (stereo not drawn)	none (no result: D2 ag-1, D2 PAM-1, D2 antag)
CCOC(=O)C1CCCN(S(=O)(=O)c2ccc(C)cc2)C1 (stereo not drawn)	none
CC(C)(C)C(=O)NC(=S)NNC(=O)c1ccc(-c2ccccc2)cc1	D2 ag-2 90, D2 antag 64
Cc1cccc(N2CCn3c2nc2c3c(=O)n(C/C=C/c3ccccc3)c(=O)n2C)c1	none (no result: D2 ag-1, D2 PAM-1, D2 antag)
CCCSc1nc2c(cnn2-c2ccccc2)c(=O)[nH]1	D2 PAM-2 41
O=C(O)c1nn(CCOc2ccccc2F)c(=O)c2ccccc12	D2 PAM-2 33
O=C(NNC(=O)c1ccccc1Cl)c1cccs1	D2 PAM-2 32 (no result: D2 ag-2)
CCOC(=O)CNC(=O)Cn1cnc2c(nnn2-c2cccc(OC)c2)c1=O	none
COc1ccccc1N1CC(C(=O)Nc2nc(C)cs2)CC1=O (stereo not drawn)	none
COc1cc(OC)cc(C(=O)OCC(=O)N2CCCC2)c1	none
Cc1ccc(/C=C2\SC(=S)N(/N=C/c3cc([N+](=O)[O-])ccc3O)C2=O)o1	D2 antag 31.6
CC(C)OCCCn1c(=S)[nH]c2ccc(N3CCOCC3)cc2c1=O	none
O=C(Cc1ccc(Cl)cc1)Nc1ccc(-c2cc3ccccc3oc2=O)c(Cl)c1	D2 antag 46
O=C(NCC(c1cccnc1)N1CCN(c2ccccc2F)CC1)C(=O)Nc1ccc(F)cc1F (stereo not drawn)	none (no result: D2 ag-1, D2 PAM-1, D2 antag)
CCOC(=O)CC1Sc2ccccc2NC1=O (stereo not drawn)	none (no result: D2 ag-2)
CSCCC(NC(=O)c1ccco1)C(=O)O (stereo not drawn)	D2 PAM-2 31
O=C(C[n+]1ccccc1)N/N=C/c1cc(Br)cc(Br)c1O	D2 antag 32
CCCSc1nnc(NC(=O)Cc2coc3cc(C)ccc23)s1	none (no result: D2 ag-1, D2 PAM-1, D2 ag-2, D2 antag)
COc1ccc(-c2ccc(-c3noc(-c4ccccc4)n3)c(OC)n2)cc1	D2 antag 31
